The values that follow come from article PMC7862700, “An all-to-all approach to the identification of sequence-specific readers for epigenetic DNA modifications on cytosine”.

Common to all, as to assay: DAPPL (digital affinity profiling via proximity ligation, sequencing); 10 mM Tris-HCl pH 7.5, 50 mM NaCl, 1 mM DTT, 4% glycerol, room temperature, 30 min; GST-TFs on glutathione beads, 16-mer random dsDNA library, 0.1% formaldehyde crosslink after washing; high values mean tight binding
For one assay, the target named is T1, FEV (Homo sapiens, UniProt Q99581 1-238).
T1 sequence: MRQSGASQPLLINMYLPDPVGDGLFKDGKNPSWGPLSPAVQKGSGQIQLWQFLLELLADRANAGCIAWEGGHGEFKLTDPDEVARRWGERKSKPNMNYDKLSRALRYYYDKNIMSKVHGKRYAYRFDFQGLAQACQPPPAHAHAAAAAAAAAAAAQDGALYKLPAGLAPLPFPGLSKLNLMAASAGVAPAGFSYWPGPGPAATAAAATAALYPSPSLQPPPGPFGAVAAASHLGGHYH
The settings on record: protein: recombinant; tags: N-terminal GST; dsDNA, one strand shown. A digest of the protocol: (§1)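 Beads coated with glutathione captured GST-fused human transcription factors that had been expressed in yeast, and the factors were then given DNA barcodes and pooled with a tag-only sample. The pools were incubated with 200 nmole of a random double-stranded 16-mer DNA library in Tris/NaCl/DTT/glycerol buffer for 30 min at room temperature, washed, crosslinked with 0.1% formaldehyde and proximity-ligated with BsaI/T4 ligase at 37 °C for 1 h. PCR amplification and Illumina NextSeq500 sequencing came last. Binding signal is each hexamer's read frequency for a factor divided by its frequency for the tag-only sample.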

The target of a further assay is ETV5 (Homo sapiens, UniProt P41161 1-510). The note with it: protein: recombinant; tags: N-terminal GST; dsDNA, one strand shown. Put shortly:
as §1

The target of the next assay is HSF1 (Homo sapiens, UniProt Q00613 1-529). The settings on record: protein: recombinant; tags: N-terminal GST; chain copies: 3; dsDNA, one strand shown. Put shortly:
as §1

The target in a further assay is T2, SPIC (Homo sapiens, UniProt Q8N5J4 1-248).
T2 sequence: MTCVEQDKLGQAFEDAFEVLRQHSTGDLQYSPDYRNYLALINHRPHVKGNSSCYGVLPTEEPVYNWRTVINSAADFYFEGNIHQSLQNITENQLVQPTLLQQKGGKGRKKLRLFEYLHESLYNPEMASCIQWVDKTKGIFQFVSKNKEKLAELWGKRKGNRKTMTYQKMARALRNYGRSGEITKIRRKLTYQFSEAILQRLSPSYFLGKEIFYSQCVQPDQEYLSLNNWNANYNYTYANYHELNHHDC
The note with it: protein: recombinant; tags: N-terminal GST; dsDNA, one strand shown. A digest of the protocol:
as §1

A further assay deals with ELF4 (Homo sapiens, UniProt Q99607 1-663). The settings on record: protein: recombinant; tags: N-terminal GST; dsDNA, one strand shown. Put shortly: as §1
Chain of ELF4 (Q99607 whole entry): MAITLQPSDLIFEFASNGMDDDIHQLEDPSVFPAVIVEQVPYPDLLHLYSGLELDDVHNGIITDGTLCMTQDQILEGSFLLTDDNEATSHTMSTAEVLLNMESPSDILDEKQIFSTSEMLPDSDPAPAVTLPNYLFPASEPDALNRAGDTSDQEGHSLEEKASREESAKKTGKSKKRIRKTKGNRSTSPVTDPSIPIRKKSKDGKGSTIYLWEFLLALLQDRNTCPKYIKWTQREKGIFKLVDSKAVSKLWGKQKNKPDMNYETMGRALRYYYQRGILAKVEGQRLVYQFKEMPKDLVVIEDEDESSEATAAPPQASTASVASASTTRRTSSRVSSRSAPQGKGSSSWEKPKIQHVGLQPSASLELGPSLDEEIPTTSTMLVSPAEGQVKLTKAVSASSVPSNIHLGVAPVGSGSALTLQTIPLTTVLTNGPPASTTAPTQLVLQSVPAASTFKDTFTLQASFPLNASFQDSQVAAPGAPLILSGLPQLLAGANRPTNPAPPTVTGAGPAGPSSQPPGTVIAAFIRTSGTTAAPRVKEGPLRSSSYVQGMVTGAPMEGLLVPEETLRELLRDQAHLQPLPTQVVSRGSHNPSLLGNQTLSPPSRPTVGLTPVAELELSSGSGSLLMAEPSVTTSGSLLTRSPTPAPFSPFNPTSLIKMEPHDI
For a further assay, the target named is T3, ELK4 (Homo sapiens, UniProt P28324-2 1-405).
T3 sequence: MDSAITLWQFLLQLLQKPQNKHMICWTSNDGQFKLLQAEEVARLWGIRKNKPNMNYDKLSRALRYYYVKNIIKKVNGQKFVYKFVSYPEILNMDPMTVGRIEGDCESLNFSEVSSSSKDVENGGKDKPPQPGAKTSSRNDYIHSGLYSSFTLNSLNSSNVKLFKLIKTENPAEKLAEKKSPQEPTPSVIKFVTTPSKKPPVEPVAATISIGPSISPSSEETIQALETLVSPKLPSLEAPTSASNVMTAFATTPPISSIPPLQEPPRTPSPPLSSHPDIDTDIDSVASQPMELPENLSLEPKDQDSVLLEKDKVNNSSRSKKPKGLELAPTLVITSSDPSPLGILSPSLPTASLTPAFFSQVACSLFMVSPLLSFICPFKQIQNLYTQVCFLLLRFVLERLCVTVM
The settings on record: protein: recombinant; tags: N-terminal GST; dsDNA, one strand shown. Put shortly:
as §1

The target in the next assay is T4, ETV2 (Homo sapiens, UniProt O00321 1-342).
T4 sequence: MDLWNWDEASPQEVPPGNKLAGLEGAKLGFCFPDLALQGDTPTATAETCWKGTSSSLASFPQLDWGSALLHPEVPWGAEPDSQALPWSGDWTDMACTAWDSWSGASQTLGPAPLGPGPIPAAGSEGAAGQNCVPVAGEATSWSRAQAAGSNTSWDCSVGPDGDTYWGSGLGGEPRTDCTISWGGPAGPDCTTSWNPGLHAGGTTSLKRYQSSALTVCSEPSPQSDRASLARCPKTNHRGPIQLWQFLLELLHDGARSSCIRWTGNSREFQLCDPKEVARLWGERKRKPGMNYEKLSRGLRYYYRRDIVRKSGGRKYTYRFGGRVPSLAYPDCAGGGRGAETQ
The note with it: protein: recombinant; tags: N-terminal GST; dsDNA, one strand shown. Put shortly:
as §1

In another assay the target is T5, ELF3 (Homo sapiens, UniProt P78545 1-371).
T5 sequence: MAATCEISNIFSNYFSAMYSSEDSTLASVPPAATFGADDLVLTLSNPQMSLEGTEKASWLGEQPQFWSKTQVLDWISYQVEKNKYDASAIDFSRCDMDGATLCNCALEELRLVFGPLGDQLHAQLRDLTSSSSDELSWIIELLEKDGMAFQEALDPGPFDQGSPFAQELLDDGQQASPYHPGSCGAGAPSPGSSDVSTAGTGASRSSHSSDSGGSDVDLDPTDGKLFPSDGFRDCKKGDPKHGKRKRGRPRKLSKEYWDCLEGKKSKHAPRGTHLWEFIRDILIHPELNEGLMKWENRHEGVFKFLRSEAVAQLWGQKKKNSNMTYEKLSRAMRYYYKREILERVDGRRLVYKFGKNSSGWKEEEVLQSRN
The note with it: protein: recombinant; tags: N-terminal GST; dsDNA, one strand shown. A digest of the protocol:
as §1

The target of a further assay is CRX (Homo sapiens, UniProt O43186 1-299). The settings on record: protein: recombinant; tags: N-terminal GST; dsDNA, one strand shown. Put shortly: as §1
Chain of CRX (O43186 whole entry): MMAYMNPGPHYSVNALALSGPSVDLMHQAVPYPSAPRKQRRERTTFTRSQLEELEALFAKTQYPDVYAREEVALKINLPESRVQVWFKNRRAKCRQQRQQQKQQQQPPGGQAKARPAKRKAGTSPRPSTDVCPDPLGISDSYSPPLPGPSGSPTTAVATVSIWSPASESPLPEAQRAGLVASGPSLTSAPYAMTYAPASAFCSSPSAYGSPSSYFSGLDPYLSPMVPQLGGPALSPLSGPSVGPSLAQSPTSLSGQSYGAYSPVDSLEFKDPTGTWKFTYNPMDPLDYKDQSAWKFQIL
The target in another assay is ETV1 (Homo sapiens, UniProt P50549 1-477). The settings on record: protein: recombinant; tags: N-terminal GST; dsDNA, one strand shown. A digest of the protocol:
as §1

The target of the next assay is T6, ERF (Homo sapiens, UniProt P50548 1-548).
T6 sequence: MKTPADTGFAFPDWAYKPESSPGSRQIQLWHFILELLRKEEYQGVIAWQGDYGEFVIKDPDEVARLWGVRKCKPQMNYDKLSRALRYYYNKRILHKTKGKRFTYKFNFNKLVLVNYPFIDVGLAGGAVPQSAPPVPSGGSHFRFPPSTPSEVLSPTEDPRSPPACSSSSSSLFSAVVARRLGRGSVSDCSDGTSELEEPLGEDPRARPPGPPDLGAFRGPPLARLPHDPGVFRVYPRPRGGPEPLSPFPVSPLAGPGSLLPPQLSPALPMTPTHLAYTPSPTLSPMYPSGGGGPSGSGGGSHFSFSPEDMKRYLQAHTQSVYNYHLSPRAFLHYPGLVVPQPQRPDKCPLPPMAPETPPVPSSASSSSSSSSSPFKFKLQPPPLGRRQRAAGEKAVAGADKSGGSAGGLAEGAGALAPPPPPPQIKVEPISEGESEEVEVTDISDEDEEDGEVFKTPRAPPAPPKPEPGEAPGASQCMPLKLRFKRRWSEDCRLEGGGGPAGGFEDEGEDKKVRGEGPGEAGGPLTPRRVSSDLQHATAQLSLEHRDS
The note with it: protein: recombinant; tags: N-terminal GST; dsDNA, one strand shown. A digest of the protocol: as §1

The next assay deals with T7, ETV3L (Homo sapiens, UniProt Q6ZN32 1-361).
T7 sequence: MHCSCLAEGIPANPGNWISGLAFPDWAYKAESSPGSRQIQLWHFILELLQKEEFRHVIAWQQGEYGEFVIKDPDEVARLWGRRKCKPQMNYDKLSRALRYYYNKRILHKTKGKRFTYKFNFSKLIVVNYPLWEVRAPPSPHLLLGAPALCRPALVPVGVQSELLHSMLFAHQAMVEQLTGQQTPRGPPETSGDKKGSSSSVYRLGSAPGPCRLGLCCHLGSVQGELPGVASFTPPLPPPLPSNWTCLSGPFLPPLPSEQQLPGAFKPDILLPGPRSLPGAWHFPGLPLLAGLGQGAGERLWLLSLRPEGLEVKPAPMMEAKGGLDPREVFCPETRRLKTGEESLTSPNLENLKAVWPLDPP
The settings on record: protein: recombinant; tags: N-terminal GST; dsDNA, one strand shown. A digest of the protocol: as §1

In another assay the target is T8, ETS2 (Homo sapiens, UniProt P15036 1-469).
T8 sequence: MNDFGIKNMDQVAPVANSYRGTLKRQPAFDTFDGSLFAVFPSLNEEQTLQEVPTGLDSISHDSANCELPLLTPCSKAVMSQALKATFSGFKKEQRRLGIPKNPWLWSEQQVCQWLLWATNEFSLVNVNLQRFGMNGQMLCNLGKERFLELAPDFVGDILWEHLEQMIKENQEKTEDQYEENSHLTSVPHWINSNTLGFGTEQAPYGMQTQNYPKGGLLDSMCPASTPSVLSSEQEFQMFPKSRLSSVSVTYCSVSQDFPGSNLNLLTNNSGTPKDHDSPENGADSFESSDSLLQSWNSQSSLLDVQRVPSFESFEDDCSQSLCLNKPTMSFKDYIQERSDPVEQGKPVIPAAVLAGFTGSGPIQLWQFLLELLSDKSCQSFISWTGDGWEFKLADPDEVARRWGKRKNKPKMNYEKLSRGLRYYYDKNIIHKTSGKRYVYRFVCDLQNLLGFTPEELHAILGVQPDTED
The note with it: protein: recombinant; tags: N-terminal GST; dsDNA, one strand shown. A digest of the protocol: as §1

For another assay, the target named is T9, SPDEF (Homo sapiens, UniProt O95238 1-335).
T9 sequence: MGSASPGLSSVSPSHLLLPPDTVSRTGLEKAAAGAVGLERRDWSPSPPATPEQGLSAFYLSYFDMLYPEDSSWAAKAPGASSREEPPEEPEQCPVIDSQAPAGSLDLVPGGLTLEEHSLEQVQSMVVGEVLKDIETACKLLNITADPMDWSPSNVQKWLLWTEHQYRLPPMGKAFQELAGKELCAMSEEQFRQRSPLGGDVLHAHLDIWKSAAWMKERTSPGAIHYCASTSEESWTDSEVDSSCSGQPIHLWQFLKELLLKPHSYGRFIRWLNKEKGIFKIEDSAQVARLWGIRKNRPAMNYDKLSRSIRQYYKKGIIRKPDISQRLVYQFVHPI
The note with it: protein: recombinant; tags: N-terminal GST; dsDNA, one strand shown. Put shortly:
as §1

The target in a further assay is T10, ETV7 (Homo sapiens, UniProt Q9Y603 1-341).
T10 sequence: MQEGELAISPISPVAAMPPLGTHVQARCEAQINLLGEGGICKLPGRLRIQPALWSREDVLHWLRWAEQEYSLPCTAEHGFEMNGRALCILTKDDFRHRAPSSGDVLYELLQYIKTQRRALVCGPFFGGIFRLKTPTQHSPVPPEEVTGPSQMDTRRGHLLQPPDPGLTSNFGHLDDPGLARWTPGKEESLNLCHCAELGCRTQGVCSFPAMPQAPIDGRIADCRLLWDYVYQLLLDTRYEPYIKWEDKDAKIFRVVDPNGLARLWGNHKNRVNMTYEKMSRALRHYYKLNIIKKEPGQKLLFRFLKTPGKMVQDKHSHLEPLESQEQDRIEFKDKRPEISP
The note with it: protein: recombinant; tags: N-terminal GST; dsDNA, one strand shown. A digest of the protocol:
as §1

Another assay deals with T11, ELF5 (Homo sapiens, UniProt Q9UKW6-2 1-255).
T11 sequence: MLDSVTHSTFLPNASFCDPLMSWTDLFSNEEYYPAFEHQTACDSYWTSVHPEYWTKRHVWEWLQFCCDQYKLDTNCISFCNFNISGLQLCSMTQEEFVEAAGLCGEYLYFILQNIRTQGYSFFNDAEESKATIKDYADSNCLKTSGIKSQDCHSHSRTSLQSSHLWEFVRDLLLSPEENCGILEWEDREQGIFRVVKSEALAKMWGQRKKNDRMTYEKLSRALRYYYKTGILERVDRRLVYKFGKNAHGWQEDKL
The note with it: protein: recombinant; tags: N-terminal GST; dsDNA, one strand shown. A digest of the protocol: as §1

A further assay addresses T12, ETV3 (Homo sapiens, UniProt P41162-2 1-143).
T12 sequence: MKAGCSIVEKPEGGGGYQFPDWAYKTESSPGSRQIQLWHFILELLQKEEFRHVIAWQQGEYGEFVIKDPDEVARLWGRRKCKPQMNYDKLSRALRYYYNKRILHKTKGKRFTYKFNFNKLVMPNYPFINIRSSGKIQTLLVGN
The settings on record: protein: recombinant; tags: N-terminal GST; dsDNA, one strand shown. A digest of the protocol: as §1

Another assay concerns the target ETV6 (Homo sapiens, UniProt P41212 1-452). The settings on record: protein: recombinant; tags: N-terminal GST; dsDNA, one strand shown. Put shortly: as §1

Chain of ETV6 (P41212 whole entry): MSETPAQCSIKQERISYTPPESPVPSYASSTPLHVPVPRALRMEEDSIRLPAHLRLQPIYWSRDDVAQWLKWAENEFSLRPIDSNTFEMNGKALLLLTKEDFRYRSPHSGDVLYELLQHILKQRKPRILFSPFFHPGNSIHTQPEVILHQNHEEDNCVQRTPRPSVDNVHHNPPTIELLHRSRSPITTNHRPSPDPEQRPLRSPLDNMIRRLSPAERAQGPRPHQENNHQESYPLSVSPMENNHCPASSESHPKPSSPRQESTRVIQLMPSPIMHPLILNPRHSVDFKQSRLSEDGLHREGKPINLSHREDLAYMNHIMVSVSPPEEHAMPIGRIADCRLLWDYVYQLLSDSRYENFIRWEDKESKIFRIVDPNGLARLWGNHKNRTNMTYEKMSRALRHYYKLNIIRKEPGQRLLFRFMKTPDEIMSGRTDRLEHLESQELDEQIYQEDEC
Chain of ETV1 (P50549 whole entry): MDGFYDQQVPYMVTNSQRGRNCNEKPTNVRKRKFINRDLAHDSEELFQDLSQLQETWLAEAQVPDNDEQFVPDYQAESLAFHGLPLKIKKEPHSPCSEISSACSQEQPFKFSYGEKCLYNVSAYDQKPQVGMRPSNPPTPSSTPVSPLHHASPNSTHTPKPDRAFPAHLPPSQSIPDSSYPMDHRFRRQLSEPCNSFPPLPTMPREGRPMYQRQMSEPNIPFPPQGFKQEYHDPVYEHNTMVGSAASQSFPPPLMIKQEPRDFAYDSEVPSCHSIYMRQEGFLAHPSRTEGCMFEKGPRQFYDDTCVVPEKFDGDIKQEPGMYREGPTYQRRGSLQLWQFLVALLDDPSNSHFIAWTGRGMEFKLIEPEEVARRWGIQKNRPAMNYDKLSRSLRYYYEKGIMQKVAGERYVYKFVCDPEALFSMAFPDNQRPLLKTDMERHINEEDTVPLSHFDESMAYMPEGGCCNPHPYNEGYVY
Chain of ETV5 (P41161 whole entry): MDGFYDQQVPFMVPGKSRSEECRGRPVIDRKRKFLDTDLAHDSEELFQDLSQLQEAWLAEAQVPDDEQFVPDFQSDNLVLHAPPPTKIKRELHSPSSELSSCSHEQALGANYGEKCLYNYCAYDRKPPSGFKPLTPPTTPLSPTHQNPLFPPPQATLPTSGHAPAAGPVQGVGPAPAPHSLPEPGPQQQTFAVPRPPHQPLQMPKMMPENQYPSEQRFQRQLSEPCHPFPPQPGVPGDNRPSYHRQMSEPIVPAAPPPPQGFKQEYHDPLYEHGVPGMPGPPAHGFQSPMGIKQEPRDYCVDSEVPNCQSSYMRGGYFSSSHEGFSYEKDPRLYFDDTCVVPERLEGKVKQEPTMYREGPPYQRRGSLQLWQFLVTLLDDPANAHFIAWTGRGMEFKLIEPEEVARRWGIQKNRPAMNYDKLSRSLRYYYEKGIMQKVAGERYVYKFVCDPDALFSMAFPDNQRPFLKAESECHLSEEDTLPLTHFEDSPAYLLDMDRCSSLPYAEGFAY
Chain of HSF1 (Q00613 whole entry): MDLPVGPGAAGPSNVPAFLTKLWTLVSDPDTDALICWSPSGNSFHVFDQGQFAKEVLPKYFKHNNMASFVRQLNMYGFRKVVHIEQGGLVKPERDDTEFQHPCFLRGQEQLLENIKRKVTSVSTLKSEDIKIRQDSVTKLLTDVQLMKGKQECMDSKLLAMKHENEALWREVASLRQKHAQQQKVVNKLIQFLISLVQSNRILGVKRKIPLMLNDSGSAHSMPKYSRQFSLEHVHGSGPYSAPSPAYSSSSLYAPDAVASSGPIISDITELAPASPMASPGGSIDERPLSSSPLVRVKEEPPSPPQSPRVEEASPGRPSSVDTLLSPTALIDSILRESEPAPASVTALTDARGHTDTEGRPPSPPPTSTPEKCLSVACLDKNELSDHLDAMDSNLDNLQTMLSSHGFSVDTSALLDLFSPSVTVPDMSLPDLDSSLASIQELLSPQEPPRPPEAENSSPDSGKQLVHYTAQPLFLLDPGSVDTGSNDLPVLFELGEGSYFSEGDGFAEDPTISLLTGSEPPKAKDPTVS

With CGCCTT, the binding signal in the assay with FEV was 1.39 fold enrichment (6-mer frequency, TF over GST control); in the assay with ETV5 it was 1.37 fold enrichment (6-mer frequency, TF over GST control); with HSF1, 1.32 fold enrichment (6-mer frequency, TF over GST control); with SPIC it was 1.47 fold enrichment (6-mer frequency, TF over GST control); with ELF4, 1.54 fold enrichment (6-mer frequency, TF over GST control); with ELK4, 1.52 fold enrichment (6-mer frequency, TF over GST control). Moreover, the binding signal with ETV2 is 1.64 fold enrichment (6-mer frequency, TF over GST control); in the assay with ELF3, 1.26 fold enrichment (6-mer frequency, TF over GST control); in the assay with CRX, 1.38 fold enrichment (6-mer frequency, TF over GST control); with ETV1, 1.38 fold enrichment (6-mer frequency, TF over GST control); with ERF, 1.35 fold enrichment (6-mer frequency, TF over GST control); with ETV3L, 1.29 fold enrichment (6-mer frequency, TF over GST control). In addition, the binding signal is 1.3 fold enrichment (6-mer frequency, TF over GST control) in the assay with ETS2; 1.3 fold enrichment (6-mer frequency, TF over GST control) with SPDEF; 1.34 fold enrichment (6-mer frequency, TF over GST control) with ETV7; 1.52 fold enrichment (6-mer frequency, TF over GST control) in the assay with ELF5; 1.45 fold enrichment (6-mer frequency, TF over GST control) with ETV3; 1.52 fold enrichment (6-mer frequency, TF over GST control) with ETV6.
